High-throughput results (PubChem BioAssay)
Most compounds without a hit are left out; they make up all but 10% or so of the library.
GPT2 inh = inhibitors of human GPT2 alanine aminotransferase | Q8TD30 | Recombinant GPT2, coupled pyruvate oxidase/HRP Amplex Red fluorescence | Potency, µM (doses to about 57.7 µM), most hits filed as inhibitors | 0.25% of 100,000 active; further: nearly all actives have a fitted effect of over 60% in size
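Recombinant GPT2 (10ng/uL) with 250uM a-KG and 2mM L-alanine, 30 min at room temperature, in HEPES pH 7.5 buffer. Pyruvate detected by pyruvate oxidase/HRP/Amplex Red fluorescence after 30 min in the dark; AOA (50uM) as positive control.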
HEK293 tox = cytotoxic compounds in HEK 293 cells. Potency, µM (highest dose often 115 µM), hits mostly inhibitors. 6.6% of 94,000 active. AID 1345083. HEK 293 viability, ATP luminescence (CellTiter-Glo), 48-72 h; further: nearly all actives have a fitted effect of over 60% in size
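CellTiter-Glo luminescence (cellular ATP) was read after 48 or 72 hr of compound exposure at 37 degree Celsius. Cells were HEK 293 plated at 250 cells/well.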
NPR1 antag = blocks ANP-stimulated signaling of human Npr1 receptor; 1.6% of 76,000 active; Potency, µM (titrated, usually from 46.3 µM), actives largely listed as inhibitors; P16066; HEK293 hNpr1 GloSensor cGMP, ANP-stimulated luminescence; calls by dose curve; further: nearly all actives have a fitted effect of over 60% in size
Target sequence (P16066 whole entry, looked up): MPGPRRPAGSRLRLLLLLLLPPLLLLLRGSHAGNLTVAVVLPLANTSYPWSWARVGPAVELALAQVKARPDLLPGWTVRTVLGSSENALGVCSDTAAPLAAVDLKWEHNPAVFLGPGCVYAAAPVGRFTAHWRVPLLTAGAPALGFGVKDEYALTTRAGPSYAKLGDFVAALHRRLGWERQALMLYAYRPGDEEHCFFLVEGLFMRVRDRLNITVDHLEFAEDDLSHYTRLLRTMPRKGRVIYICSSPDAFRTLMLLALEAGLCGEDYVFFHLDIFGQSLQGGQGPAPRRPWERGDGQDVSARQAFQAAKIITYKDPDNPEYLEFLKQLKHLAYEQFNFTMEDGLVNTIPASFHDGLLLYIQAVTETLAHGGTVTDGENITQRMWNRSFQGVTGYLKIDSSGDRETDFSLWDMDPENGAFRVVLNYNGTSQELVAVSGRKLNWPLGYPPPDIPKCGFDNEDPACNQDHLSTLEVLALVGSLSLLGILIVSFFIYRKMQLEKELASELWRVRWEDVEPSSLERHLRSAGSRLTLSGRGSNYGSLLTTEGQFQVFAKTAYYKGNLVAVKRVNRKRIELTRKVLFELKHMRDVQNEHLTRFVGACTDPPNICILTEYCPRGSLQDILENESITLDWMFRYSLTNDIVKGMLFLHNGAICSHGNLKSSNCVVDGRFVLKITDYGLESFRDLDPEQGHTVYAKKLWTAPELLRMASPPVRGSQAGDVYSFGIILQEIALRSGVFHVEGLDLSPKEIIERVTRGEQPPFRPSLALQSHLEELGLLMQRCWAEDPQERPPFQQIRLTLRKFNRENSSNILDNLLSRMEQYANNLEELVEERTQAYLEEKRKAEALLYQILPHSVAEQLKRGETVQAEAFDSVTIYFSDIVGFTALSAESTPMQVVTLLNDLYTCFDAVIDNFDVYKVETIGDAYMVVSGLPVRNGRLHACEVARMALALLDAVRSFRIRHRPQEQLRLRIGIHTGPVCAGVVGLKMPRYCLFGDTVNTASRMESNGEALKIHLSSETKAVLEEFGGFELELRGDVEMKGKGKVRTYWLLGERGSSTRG
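Compound pre-incubated 30 min at room temperature on GloSensor-loaded HEK293 cells stably carrying hNpr1 and the pGS-40F cGMP biosensor. Stimulation uses hNppA at 0.1 nM final; luminescence is taken at baseline and 20 min post-agonist.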
Luciferase inh = inhibitors of firefly (Photinus pyralis) luciferase; Potency, µM (doses to about 115 µM), actives largely listed as inhibitors; 2.5% of 76,000 active; purified P. pyralis luciferase, luminescence, biochemical; AID 1347043; P08659; further: nearly all actives have a fitted effect of over 65% in size
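Inhibitors were tested against purified firefly luciferase in a biochemical, low-substrate format (both substrates at 10uM) and luminescence measured with a CCD imager.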
3T3 cytotox = NIH 3T3 cell cytotoxicity. 4.3% of 94,000 active. NIH 3T3 viability, CellTiter-Glo ATP luminescence, 48-72 h. Potency, µM (top dose mostly 96.7 µM), most hits filed as inhibitors. AID 1345082; further: nearly all actives have a fitted effect of over 55% in size
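Cells were seeded at 400 per well, treated with pin-transferred compound, and kept 48 or 72 hr at 37 °C before CellTiter-Glo addition and luminescence imaging of cellular ATP.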
A number is an active result; [ ] = dose if it differs, or a comment. Unless noted, the call rests on the fitted dose curve; in most records, active means well fitted curve in the direction sought with a large enough effect; inconclusive means small, poorly fitted or top-dose-only effect, or another doubt; inactive means no such curve, though single readings can be large; an effect the other way counts as inactive or inconclusive.

How did N#Cc1cccnc1-c1ccc(C(=O)N2CCC(NC(=O)Cc3ccccn3)CC2)cc1 do in these assays?
GPT2 inh: inactive; HEK293 tox: inconclusive; 3T3 cytotox: inactive

Results for CC1=C[C@@H](CNCCN(C)C)[C@H](C(C)C)C[C@H]1Cc1nnc(C)o1 ?
GPT2 inh: inactive; HEK293 tox: inactive; NPR1 antag: inactive; Luciferase inh: inactive; 3T3 cytotox: inactive

What do the screens show for `COc1cccc(CNC(=O)[C@@H]2C[C@@H](O)CN2C2CCN(C(=O)C3(c4ccccc4)CC3)CC2)c1`?
GPT2 inh: inactive; HEK293 tox: inactive; NPR1 antag: inactive; Luciferase inh: inactive; 3T3 cytotox: inactive

What do the screens show for `O=S(=O)(N[C@H]1CO[C@H]2[C@@H]1OC[C@@H]2n1cc(CC2CCCCC2)nn1)c1cccs1`?
GPT2 inh: inactive; HEK293 tox: 79.4µM; NPR1 antag: inactive; Luciferase inh: inactive; 3T3 cytotox: inconclusive

How did Cc1ccc(C)c(NC(=O)Cn2c(-c3ccccc3)nc(C)cc2=O)c1 do in these assays?
GPT2 inh: inactive; HEK293 tox: inconclusive; NPR1 antag: inactive; Luciferase inh: inactive; 3T3 cytotox: inconclusive

How did Cc1ccc(-c2ccccc2CN2CCC(C(=O)N3CCOCC3)CC2)cc1Cl do in these assays?
GPT2 inh: inactive; HEK293 tox: 79µM; 3T3 cytotox: inconclusive

How did O=C(NC1CCCC1)C1CCCN(Cc2cccc(-c3ccc(F)cc3F)c2)C1 (configuration not stated) do in these assays?
GPT2 inh: inactive; HEK293 tox: 39.8µM; 3T3 cytotox: 39.8µM

What do the screens show for `COc1cccc(Nc2ncc3c(n2)C(C)(C(=O)NC2CCN(C)CC2)CC3)c1` (configuration not stated)?
GPT2 inh: inactive; HEK293 tox: 89µM; NPR1 antag: inactive; Luciferase inh: inactive; 3T3 cytotox: inconclusive

Results for CCN1CCN(c2ccc(-c3nc(CCCc4ccccc4)no3)cn2)CC1 ?
GPT2 inh: inactive; HEK293 tox: inconclusive; NPR1 antag: inactive; Luciferase inh: inconclusive; 3T3 cytotox: inconclusive

What do the screens show for `Cc1ccc(-c2cccc(CN3CCCC3C(=O)NCc3cccc(Cl)c3)c2)cc1Cl` (configuration not stated)?
HEK293 tox: 40µM; 3T3 cytotox: 35µM

Results for Cn1cc(-c2cnc3[nH]cc(CC(=O)N4CCCC4)c3c2)cn1 ?
GPT2 inh: inconclusive; HEK293 tox: inactive; NPR1 antag: inactive; Luciferase inh: inactive; 3T3 cytotox: 32µM

How did COc1cc(-c2nccc3c(=O)cc(N4CCOCC4)oc23)ccn1 do in these assays?
GPT2 inh: inactive; HEK293 tox: inactive; NPR1 antag: inactive; Luciferase inh: inactive; 3T3 cytotox: inconclusive

Results for CCn1cnnc1-c1nn(C)c2c1CN(C(=O)CCC1CCCC1)CC2 ?
GPT2 inh: inactive; HEK293 tox: inactive; NPR1 antag: inactive; Luciferase inh: inactive; 3T3 cytotox: inactive

Results for COCCNc1ccc2nnc(-c3ccccn3)n2n1 ?
GPT2 inh: inactive; HEK293 tox: inactive; NPR1 antag: inactive; Luciferase inh: inactive; 3T3 cytotox: inconclusive

How did Cc1ccc(C)c(NC(=O)CN2C(=O)NC(c3ccc(Cl)cc3)C3=C2COC3=O)c1 (configuration not stated) do in these assays?
GPT2 inh: inactive; HEK293 tox: inconclusive; NPR1 antag: inactive; Luciferase inh: inactive; 3T3 cytotox: inconclusive

What do the screens show for `CC(C)NC(=O)c1ccccc1OCC1CCCN(Cc2nccs2)C1` (configuration not stated)?
GPT2 inh: inactive; HEK293 tox: inconclusive; NPR1 antag: inactive; Luciferase inh: inactive; 3T3 cytotox: inconclusive

Results for CC(=O)N1CCC(C2CCN(Cc3ccccc3C)C2)CC1 (configuration not stated) ?
GPT2 inh: inactive; HEK293 tox: inactive; NPR1 antag: inactive; Luciferase inh: inactive; 3T3 cytotox: inactive

What do the screens show for `COc1ccc(-c2cn3cc(C(=O)NCCCc4ccccc4)nc3s2)cc1`?
GPT2 inh: inactive; HEK293 tox: inconclusive; 3T3 cytotox: inconclusive

How did COc1cc(F)ccc1-c1cc(-c2c(C)noc2C)c2cncn2c1 do in these assays?
GPT2 inh: inactive; HEK293 tox: 63µM; NPR1 antag: inactive; Luciferase inh: inactive; 3T3 cytotox: inconclusive
